Shown are actives, neighbours in structure and some others; about 3.7% of the full set was active somewhere.
HepG2 viability = HepG2 cytotoxicity, counter-screen for TGF-b inhibitors. HepG2 CAGA-GFP viability, ATP luminescence, 18 h. Potency, µM (series often up to 46.1 µM), for the others: at the top dose activity change, negative = cytotoxicity, actives largely listed as cytotoxic. 410,000 tested, 0.76% active. AID 588856
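CellTiter-Glo luminescence gave cytotoxicity after 18 hours at 37 degrees C. The cells were HepG2 CAGA-GFP in 1% FBS DMEM, stimulated with 500 pg/mL TGF-beta after compound addition. %Activity was normalised to no-cell wells (complete cell-killing) and DMSO (no toxicity), and curves were fitted and classified.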
GLP-1R agonist = agonists of human GLP-1 receptor; Potency, µM (highest dose often 45.6 µM), without a hit: at the highest dose activation, actives largely listed as activators; 380,000 tested, 0.007% active; HEK293 GLP-1R CRE-luciferase, luminescence, 4-6 h; cells express a hypersensitive GLP-1R form; AID 624172; P43220; further: % of control where 0% means no effect
Target sequence (P43220 whole entry, looked up): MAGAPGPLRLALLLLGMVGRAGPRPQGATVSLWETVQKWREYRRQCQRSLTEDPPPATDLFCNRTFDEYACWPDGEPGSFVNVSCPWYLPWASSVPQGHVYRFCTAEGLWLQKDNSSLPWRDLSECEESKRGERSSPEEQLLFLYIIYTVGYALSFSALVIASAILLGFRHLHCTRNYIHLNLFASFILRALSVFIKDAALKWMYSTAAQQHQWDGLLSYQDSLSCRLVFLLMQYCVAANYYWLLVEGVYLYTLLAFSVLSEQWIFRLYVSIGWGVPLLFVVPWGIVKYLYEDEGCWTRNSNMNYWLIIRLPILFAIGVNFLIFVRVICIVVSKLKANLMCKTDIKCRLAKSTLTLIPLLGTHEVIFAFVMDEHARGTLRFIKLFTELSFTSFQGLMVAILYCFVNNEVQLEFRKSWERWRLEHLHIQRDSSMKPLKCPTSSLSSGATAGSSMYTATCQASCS
ATXN2 expr inh = ATXN2 expression inhibition. HEK-293 ATXN2-luciferase reporter, luminescence, 24 h. Potency, µM (series often up to 57 µM), for the others: top-dose activity change, negative = inhibition, most hits filed as inhibitors. 360,000 tested, 0.72% active. AID 1745845; further: on the % scale 0 is the no-effect control and ±100 the full control effect; nearly all actives have a fitted effect of over 55% in size
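qHTS (up to 57 uM final) was run with 24 h compound exposure of reporter cells at 37 °C. Each well was multiplexed: SteadyGlo luminescence measured ATXN2-luciferase expression after a fluorogenic Gly-Phe-AFC viability readout (25 uM final).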
TGFb SMAD3 inh = blocks TGF-b signaling | HepG2 CAGA-GFP TGF-b/SMAD3 reporter, GFP fluorescence, 18 h; TGF-beta stimulated, 500 pg/mL final | Potency, µM (series often up to 46.1 µM), for the others: at the top dose activity, negative = inhibition, hits mostly inhibitors | 410,000 tested, 1.2% active; further: on the % scale 0 is the no-effect control and ±100 the full control effect; nearly all actives have a fitted effect of over 65% in size
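GFP signal (ex488/em500-530) from TGF-beta-stimulated HEPG2 CAGA-GFP cells, 500 pg/mL final, 18 h at 37 degrees C in DMEM plus 1% FBS, normalized to unstimulated and DMSO-stimulated controls.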
ATXN viability = cell viability loss in ATXN counter-screen | S2 cells (HEK-293 line with an ATXN2-luciferase reporter) viability, CellTiter-Fluor protease fluorescence, 24 h | Potency, µM (doses to about 56.7 µM), hits mostly cytotoxic | 400,000 tested, 0.49% active | AID 651635; further: nearly all actives have a fitted effect of over 40% in size
GLP1R inv ag = acts as inverse agonist at human GLP-1 receptor; P43220; HEK293 GLP-1R CRE-luciferase, luminescence, 24 h; GLP-1R form is constitutively active; Potency, µM (top dose mostly 38.3 µM), inactives show at the highest dose activity change, negative = inhibition, most hits filed as inhibitors; 410,000 tested, 1.6% active; AID 624417; further: on the % scale 0 is the no-effect control and ±100 the full control effect; nearly all actives have a fitted effect of over 55% in size
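GLP-1R inverse agonism mode: basal reporter luminescence in engineered HEK293 cells measured after one day of compound exposure at 37 deg C, with a 12 min room-temperature detection step.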
Numbers without * were called inactive; i = inactive; ? = inconclusive; nt = no result given. The call rests on the fitted dose curve; in most records, active means well fitted curve in the direction sought with a large enough effect; inconclusive means small, poorly fitted or top-dose-only effect, or another doubt; inactive means no such curve, though single readings can be large; an effect the other way counts as inactive or inconclusive. Potency means the concentration at half of the fitted maximal effect.

SMILES	HepG2 viability	GLP-1R agonist	ATXN2 expr inh	TGFb SMAD3 inh	ATXN viability	GLP1R inv ag
CCCCC(=O)NC(c1ccccc1Cl)c1ccc2cccnc2c1O (stereo not given)	-32.5%	0.5%	2.82µM*	?	?	?
O=C(NCCc1ccccc1Cl)c1ccc2c(=O)n(-c3ccccc3)c(=O)[nH]c2c1	-34.4%	nt	?	-2.8%	?	-23.2%
Cn1c(C(O)c2ccc(Cl)cc2)nc(Cl)c1Cl (stereo not given)	-11.2%	-16.7%	4.1%	-23.1%	i	11.2µM*
COC(=O)c1cc(CSC(=N)N)ccc1OCCC(C)C	-84.2%	14.0%	-20.5%	-42.1%	?	10µM*
Cc1ccc(C)c(NC(=O)C(Cc2ccccc2)n2cccc2)c1 (stereo not given)	-4.4%	nt	nt	3.8%	nt	10µM*
Cc1nn2c(N3CCN(C)CC3)cc(C(C)(C)C)nc2c1-c1ccccc1	-156.5%	?	-32.6%	?	?	7.08µM*
CCCn1c(=O)c2sccc2n2c(CCCC(=O)Nc3ccc(Oc4ccccc4)cc3)nnc12	-39.8%	nt	nt	17.8µM*	nt	2.4%
C[n+]1c(/C=C/c2ccc(O)cc2)ccc2ccccc21	-72.8%	-4.0%	-12.0%	-24.9%	nt	-17.4%
CC(C)C(NS(C)(=O)=O)c1nnc2n1CCN(Cc1ccc3cccnc3c1)CC2 (stereo not given)	nt	nt	nt	nt	i	nt
Cc1ccc(Cn2ncc3c(NCCN(C)C)ncnc32)cc1	-12.3%	-1.8%	nt	-5.9%	i	-0.7%
COC(=O)c1cnc(Nc2nc(C(N)c3ccccc3Cl)cs2)nc1C(F)(F)F (stereo not given)	-87.4%	11.9%	?	17.8µM*	25.1µM*	-22.0%
Oc1ccc(Br)cc1C1C=C(c2ccc3c(c2)OCO3)NC(c2ccc(Br)cc2)N1 (stereo not given)	-56.8%	nt	nt	?	nt	nt
O=C(Nc1ccc(Br)cn1)c1cnn2c1NC(=C1CC1)C=C2C(F)F	-53.3%	nt	nt	16.4%	nt	nt
Cc1cccc(-c2nnc3sc(-c4ccccc4C)nn23)c1	12.6µM*	?	-18.0%	-3.8%	i	?
S=C(NCCCc1cnc[nH]1)NCCCN(Cc1ccc(Cl)cc1)c1ccc(Br)cc1	-92.1%	nt	nt	?	nt	nt
COc1ccc(Nc2ncc(C(=O)Nc3ccc(F)cc3F)c3ccccc23)cc1	-35.3%	-2.4%	-19.7%	12.6µM*	?	?
Cc1nc2nc(-c3ccc(Cl)cc3Cl)nn2c(C)c1CCC(=O)Nc1ccc(F)cc1	-14.1%	-0.7%	-21.0%	8.7%	i	13.2%
O=C(CCCOc1ccc(Cl)cc1)N1CCCCC1	-19.5%	1.7%	37.6%	-10.8%	i	?
COc1ccccc1[C@@H]1C(c2cccc(Cl)c2)=NN(c2ccccc2)[C@H]1C(=O)N1CCOC1=O	6.1%	-4.6%	7.1%	-16.2%	nt	?
C[C@@]12CCC=C[C@H]1[C@H](c1ccc(/C=C/c3ccccc3)cc1F)N(Cc1ccccc1)C2=O	5.5%	3.3%	-6.4%	-18.3%	i	7.94µM*
Oc1cccc(NC(=S)N=Nc2c(O)[nH]c3ccccc23)c1	-6.9%	2.4%	2.1%	?	i	95.8%
CCOC(=O)C1=C(CSc2nc3ccccc3s2)NC(=O)NC1c1cc(C)ccc1C (stereo not given)	11.2µM*	1.5%	-36.0%	11.2µM*	?	?
CCN1C(=O)[C@H]2[C@@H](c3ccc(OC)cc3)N[C@]3(CCCN(Cc4ccc(C(F)(F)F)cc4)C3=O)[C@H]2C1=O	-19.4%	-0.3%	0.0%	3.6%	i	-0.2%
Cc1ccc(NC(=S)N(CCCN2CCCC2)Cc2cccn2Cc2ccc(Cl)cc2)cc1C	11.2µM*	11.2%	-25.4%	17.8µM*	i	?
CC(NNC(=S)N1CCCCCC1)c1ccc2ccccc2n1 (stereo not given)	-14.5%	7.6%	8.91µM*	?	nt	-13.3%
SMILES	HepG2 viability	GLP-1R agonist	ATXN2 expr inh	TGFb SMAD3 inh	ATXN viability	GLP1R inv ag
O=C(CN1c2ccccc2Sc2ccccc21)N/N=C/c1ccc(Cl)cc1Cl	3.6%	0.6%	nt	-7.1%	i	-12.5%
CCN1CCN(C2=C(NS(=O)(=O)c3ccccc3)C(=O)c3ccccc3C2=O)CC1	-114.8%	-6.9%	nt	11.2µM*	?	-18.2%
CC(C)(C)c1ccc(NC(=O)NC2CCCc3ccccc32)cc1 (stereo not given)	5.4%	5.5%	nt	-10.1%	?	3.16µM*
Cc1ccc2nc(-c3ccccc3)cc(C(=O)N3CCc4ccccc4C3)c2c1	-67.9%	-7.9%	-10.0%	?	?	?
O=S(=O)(c1ccc(-c2csc(=Nc3ccc(F)cc3)n2CCCCCCO)cc1)N1CCCC1	-12.0%	nt	31.6µM*	?	?	?
O=C(Nc1ccc(N2CCN(c3ccc(C(F)(F)F)cn3)CC2)nc1)c1cccs1	-4.3%	12.8%	?	?	i	-8.3%
CCO[C@H]1OC(C(=O)N2CCOCC2)=C[C@@H](c2ccc(C(F)(F)F)cc2)[C@@H]1CCCO	-14.3%	7.3%	-5.7%	-11.7%	i	-4.8%
CCC[C@@H]1C[C@@H](C(=O)N[C@@H]([C@H]2O[C@H](SC)[C@H](OP(=O)(O)O)[C@@H](O)[C@H]2O)[C@H](C)Cl)N(C)C1	nt	nt	nt	nt	i	nt
O=C(NCc1nc2ccccc2[nH]1)C1=C[C@@H](c2ccc(Br)cc2)C[C@@H](OCc2ccc(CO)cc2)O1	-57.2%	-0.6%	0.0%	12.6µM*	?	?
c1ccc(Cn2nnnc2C(c2ccccc2)N2CCN(Cc3ccncc3)CC2)cc1 (stereo not given)	-11.0%	nt	nt	-0.7%	nt	nt
CCCN(CCC)c1ncnc2c1cnn2-c1ccc(OC)cc1	-33.6%	10.9%	100.4%	0.5%	i	10µM*
Cc1cc(C)c2ccc(/C=N/O)nc2c1O	-101.4%	6.0%	nt	17.8µM*	i	?
N#CCC(=O)N/N=C/c1cn(Cc2ccc(Cl)c(Cl)c2)c2ccccc12	-145.2%	6.2%	?	?	?	1.26µM*
COc1ccc(C2NC(c3ccc(OC)cc3)C(c3ccccc3)C(=O)C2c2ccccc2)cc1 (stereo not given)	-4.0%	0.3%	-20.6%	2.7%	i	5.62µM*
CN1C=C/C(=C\c2cc[n+](C)c3ccccc23)c2ccccc21	-49.5%	-6.9%	8.44µM*	?	?	?
O=C(C[N+]1(CC(O)c2ccccc2)CCCCC1)c1ccccc1 (stereo not given)	22.7%	nt	nt	17.1%	nt	nt
CC(=O)O[C@H]1C(=O)[C@@]2(C)[C@H]([C@H](OC(=O)c3ccccc3)[C@]3(O)C[C@H](OC(=O)[C@H](O)C(NC(=O)c4ccccc4)c4ccccc4)C(C)=C1C3(C)C)[C@]1(OC(C)=O)CO[C@@H]1C[C@@H]2O (stereo not given in full)	-9.1%	8.2%	-25.0%	?	?	-56.6%
